Assay outcomes deposited in PubChem by National Center for Advancing Translational Sciences (NCATS).
Rows were chosen to be rich in hits. Some 12% of all compounds tested hit in one or more screens of this group.
Sm TGR block = qHTS Assay for the Inhibitors of Schistosoma Mansoni Peroxiredoxins; purified TGR, DTNB reduction, TNB absorbance 405 nm; Potency, µM (series often up to 114 µM), for the others: at the highest dose activity change, negative = inhibition, actives largely listed as inhibitors; 360,000 compounds, 3% hits; AID 485364, 2010; further: on the % scale 0 is the no-effect control and ±100 the full control effect; nearly all actives have a fitted effect of over 60% in size
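TGR 20 nM + NADPH 100 uM (dispensed conc.), cpd preinc 15 min RT; start with NADPH (500 uM addition) then DTNB (15 mM addition). Kinetic TNB absorbance, 405 nm filter. Four-parameter Hill fit across titration.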
AmpC detergent = qHTS Inhibitors of AmpC Beta-Lactamase (assay with detergent); AID 485294, 2010; AmpC hydrolysis of nitrocefin, absorbance 480 nm, 0.01% Triton; Potency, µM (series often up to 114 µM), without a hit: top-dose activity change, negative = inhibition, actives largely listed as inhibitors; 370,000 compounds, 0.041% hits; P00811;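 further: 0% = no-compound wells and -100% = no-enzyme wells; nearly all actives have a fitted effect of over 25% in size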
Target sequence (P00811 whole entry, looked up): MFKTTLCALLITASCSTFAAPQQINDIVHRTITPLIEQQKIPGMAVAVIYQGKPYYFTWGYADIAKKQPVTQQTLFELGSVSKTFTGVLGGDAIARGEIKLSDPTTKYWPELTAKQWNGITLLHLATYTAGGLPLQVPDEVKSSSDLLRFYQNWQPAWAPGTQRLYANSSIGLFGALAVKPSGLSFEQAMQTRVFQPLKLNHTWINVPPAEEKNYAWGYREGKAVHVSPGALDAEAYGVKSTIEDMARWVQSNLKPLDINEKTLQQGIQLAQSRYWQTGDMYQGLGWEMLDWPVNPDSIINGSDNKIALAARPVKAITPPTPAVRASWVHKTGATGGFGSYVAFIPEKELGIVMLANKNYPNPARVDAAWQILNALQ
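AmpC (5.3 nM in the dispensed reagent) in 20 mM phosphate pH 7.0 with 0.01% (detergent screen) or 0.0001% Triton X-100 was preincubated with compounds for 15 min at room temperature. Nitrocefin was then added from an 800 uM solution, and hydrolysis was followed at 480 nm.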
Pf growth 96h = Primary qHTS for delayed death inhibitors of the malarial parasite plastid, 96 hour incubation; P. falciparum luciferase reporter growth, 96 h; Potency, µM (titrated, usually from 28.7 µM), for inactives: at the highest dose activity change, negative = inhibition, actives largely listed as inhibitors; 320,000 compounds, 6.9% hits; AID 504834, 2011; further: on the % scale 0 is the no-effect control and ±100 the full control effect
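Delayed-death screen, second-generation endpoint: infected erythrocytes, 2% hematocrit, 0.05% parasitemia final; 96 hours at 37 C, 5% CO2; luciferase detection reagent; luminescence decrease equals reduced growth.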
AmpC no deterg = qHTS Inhibitors of AmpC Beta-Lactamase (assay without detergent); Potency, µM (top dose mostly 57.1 µM), without a hit: at the top dose activity change, negative = inhibition, most hits filed as inhibitors; 330,000 compounds, 0.52% hits; P00811; AmpC nitrocefin hydrolysis, absorbance 480 nm, 0.0001% Triton;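 further: plate controls were no compound for no effect and no enzyme for full effect; nearly all actives have a fitted effect of over 20% in size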
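20 mM phosphate pH 7.0 + 0.01% (detergent screen) or 0.0001% Triton X-100; 5.3 nM AmpC reagent; cpd preinc 15 min RT; nitrocefin (800 uM stock) to start; A480 q20 s × 4 min; Activity was normalised to no-enzyme and no-compound control wells.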
Pf growth 48h = Primary qHTS for delayed death inhibitors of the malarial parasite plastid, 48 hour incubation | P. falciparum luciferase growth in erythrocytes, 48 h | Potency, µM (doses to about 28.7 µM), inactives show top-dose activity change, negative = inhibition, hits mostly inhibitors | 310,000 compounds, 5.9% hits; further: on the % scale 0 is the no-effect control and ±100 the full control effect
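A one-generation exposure of luciferase-tagged malaria parasites in RPMI 1640/Albumax erythrocyte culture, 37 C and 5% CO2. Inhibition is inferred from decreased luminescence after adding detection reagent.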
SARS PLpro yeast = qHTS of Yeast-based Assay for SARS-CoV PLP | S. cerevisiae expressing SARS-CoV PLpro, growth rescue | Potency, µM (titrated, usually from 32.9 µM), for the others: at the top dose activity, positive = growth rescue, most hits filed as activators | 330,000 compounds, 0.19% hits | AID 485353, 2010; calls by dose curve; further: 0% is about no effect; nearly all actives have a fitted effect of over 55% in size
The depositor's hits bear a star; ? = inconclusive; nt = not tested or not shown; [ ] = another dose, or the depositor's remark. Unless noted, the call rests on the fitted dose curve; in most records, active means well fitted curve in the direction sought with a large enough effect; inconclusive means small, poorly fitted or top-dose-only effect, or another doubt; inactive means no such curve, though single readings can be large; an effect the other way counts as inactive or inconclusive. Potency means the concentration at half of the fitted maximal effect.

SMILES | Sm TGR block | AmpC detergent | Pf growth 96h | AmpC no deterg | Pf growth 48h | SARS PLpro yeast
N/C(Cc1ccc([N+](=O)[O-])cc1)=N\OC(=O)CC1CCCCC1 | -1.3% | ? | ? | -23.7% | 13.1µM* | -90.5%
CCOC(=O)CSC1=NC(=O)/C(=C\c2ccc(Cl)cc2)S1 | 3.55µM* | 4.2% | -1.4% | -38.6% | 31.6% | -49.1%
CCCCCOP(=O)(OCCCCC)C1(NS(=O)(=O)c2ccccc2)C=CC(=O)c2ccccc21 (stereo not drawn) | ? | -1.0% | 7.38µM* | -24.1% | 9.28µM* | -9.9%
O=C(c1ccc(Cl)cc1)N1CCN(C(=O)C2CCCCC2)CC1 | -23.1% | 1.3% | 5.86µM* | 58.6% | 8.3% | 11.8%
O=C(Nc1nccs1)c1ccc(-c2ccc(F)c(Cl)c2)o1 | ? | 0.3% | 3.8% | 25.1µM* | ? | -0.6%
CSc1ccccc1NC(=O)CN(C)Cc1c(O)ccc2ccccc12 | 0.794µM* | -13.8% | 53.0% | -41.0% | -2.5% | 3.4%
CCOC(=O)c1ccc(N2C(=O)CC(Nc3ccc(CCO)cc3)C2=O)cc1 (stereo not drawn) | -21.2% | -2.8% | 44.1% | 22.3% | 0.0% | 6.7%
COc1ccc(CC(=O)N(Cc2nc(-c3ccc(C)cc3)no2)C(C)C)cc1 | 11.7% | 14.4% | nt | nt | nt | nt
CCCNC(=O)NNC(=O)c1cc(-c2ccc3c(c2)OCO3)nc2ccccc12 | -20.3% | 0.7% | -14.3% | -28.8% | ? | 1.8%
CCCn1c(N)c(C(=O)CSc2nnc(Cc3ccccc3)o2)c(=O)n(C)c1=O | -3.5% | ? | ? | -2.4% | 8.28µM* | 7.9%
CCOC(=O)c1c(C)[nH]c(C)c1S(=O)(=O)NCC(=O)NCc1cccc(Br)c1 | 8.5% | 0.3% | nt | nt | nt | nt
O=c1c(Cc2ccc(F)cc2)c(O)ccn1C1CC1 | -0.8% | -2.6% | -13.3% | ? | 5.22µM* | -7.8%
O=C1CCCC2=C1C(c1ccsc1)CC(=O)N2c1ccccc1F (stereo not drawn) | 0.9% | 5.4% | ? | 3.5% | 10.3% | -5.8%
Cc1cc(=O)oc2cc(OCC(=O)NCCCN3CCCC3=O)c(Cl)cc12 | 79.4µM* | 5.8% | ? | -4.4% | -4.9% | 2.0%
COc1cccc(NC(=O)c2sc(-n3nc(C)c(Cc4ccccc4Cl)c3C)nc2C)c1 | 4.1% | 21.3% | nt | nt | nt | nt
Cc1nnc(N2CCC(C(=O)NCCC(C)C)CC2)c2nn(-c3ccc(Cl)cc3)c(C)c12 | -0.4% | 16.6% | nt | nt | nt | nt
COc1ccc(Cn2c(=O)[nH]c3cc(C(=O)N4CCN(c5ccccc5F)CC4)ccc3c2=O)cc1 | -0.6% | -9.1% | 11.7µM* | -16.0% | 11.7µM* | -1.8%
Cc1ccc(C(C(=O)NC(C)(C)C)N(CC2CCCO2)C(=O)CCC(=O)Nc2ccccn2)cc1 (stereo not drawn) | -11.6% | 2.4% | -50.2% | 54.7% | -11.4% | 1.5%
Cc1ccc(S(=O)(=O)Cc2nnnn2-c2ccccc2)cc1 | 7.1% | -0.8% | 6.57µM* | -2.7% | -4.5% | 2.0%
CCOC(=O)c1cc(-c2ccccc2)n(CCCC(=O)Nc2cc(C)ccc2OC)c1C | 19.4% | 9.6% | nt | nt | nt | nt
Cn1cccc1Cc1nnc(SCC(=O)Nc2ccc(F)cc2)n1-c1ccc(F)cc1 | ? | -5.2% | 31.3% | 16.2% | ? | 9.5%
COc1cccc2cc(C(=O)N3CCCCCCC3)c(=O)oc12 | 2.0% | -1.3% | 0.7% | -0.4% | ? | 2.2%
CCc1ccc(CNC(=O)c2ccc(NC(=O)N3CC(C)Sc4ccccc43)cc2)cc1 (stereo not drawn) | 2.2% | 22.4% | nt | nt | nt | nt
COc1ccc2nc(Nc3nc4cc5c(cc4s3)OCO5)sc2c1 | -18.9% | 2.4% | -3.8% | 22.4µM* | -10.2% | -20.7%
CCOc1cc(OCC)c(C(=O)CCC(=O)O)cc1OCC | nt | nt | 2.39µM* | nt | ? | nt
SMILES | Sm TGR block | AmpC detergent | Pf growth 96h | AmpC no deterg | Pf growth 48h | SARS PLpro yeast
Cc1cccc(N2CCN(C(=O)c3sc4nc5n(c(=O)c4c3C)CCC5)CC2C)c1 (stereo not drawn) | -22.3% | 21.1% | nt | nt | nt | nt
CCn1ccnc1CNCc1cn(-c2cc(C)ccc2C)nc1-c1ccccc1 | -10.0%[57.1 µM] | 0.0% | ? | 95.5% | ? | -1.3%
COc1ccc(Cl)cc1C(=O)NCC(C)C | -0.5% | ? | -14.2% | -1.3% | -28.3% | 1.3%
N=c1c(C(=O)NC2CCCCC2)cc2c(=O)n3ccccc3nc2n1CC1CCCO1 (stereo not drawn) | -5.3% | 4.6% | ? | -8.5% | ? | -0.2%
O=C(Cc1ccc(-n2c(=O)[nH]c3ccccc3c2=O)cc1)N1CCN(c2ccccc2)CC1 | -6.9% | -0.7% | 36.8% | 23.6% | 11.7µM* | -0.3%
CCc1cc2c(cc3c(=O)n(CC(=O)NC4CCCCC4)nc(CC)n32)s1 | -1.0% | -4.9% | nt | nt | nt | nt
Cc1c2cnn(CC(=O)N3CCCCC3)c(=O)c2c(C)n1Cc1ccc(Cl)cc1 | -9.7% | 0.2% | nt | nt | nt | nt
COC(=O)c1ccc(C)c(NC(=O)COC(=O)C2CC3CCCC(C2)C3=O)c1 (stereo not drawn) | -15.4% | ? | 0.0% | 1.5% | -10.0% | 0.0%
Cc1cc(C(=O)COC(=O)c2ccc3c(c2)OCO3)c(C)n1CC1CCCO1 (stereo not drawn) | -3.9% | -8.8% | 331.4% | 51.3% | 280.5% | -1.1%
Cc1cccc(C(=O)NNc2ncnc3c2cnn3-c2ccc(C)cc2C)c1 | -2.8% | 3.3% | nt | nt | nt | nt
Cc1ccc(-c2nnc(-c3ccc(Br)cc3)o2)o1 | -7.9% | ? | 2.62µM* | -13.6% | 87.1% | 1.3%
COc1ccc(/C=C2\COc3ccccc3C2=O)cc1OC | ? | -0.7% | -65.4% | 61.1% | 15.3% | -81.3%
COc1ccc(N2CCN(CCCNC(=O)C(=O)c3c(C)[nH]c4ccccc34)CC2)cc1 | -8.5% | -0.2% | ? | 97.3% | 5.22µM* | 0.8%
Cn1cccc1C(=O)OCC(=O)NC1CCS(=O)(=O)C1 (stereo not drawn) | 3.3% | 9.6% | 18.3% | 142.5% | 1.47µM* | 0.4%
CC(=O)n1cc([C@H]2C=C(C(=O)N3CCN(Cc4ccc5c(c4)OCO5)CC3)O[C@@H](OCCCCO)C2)c2ccccc21 | ? | -4.5% | ? | 194.3% | 0.928µM* | -1.1%
